Most compounds without a hit are left out; they make up all but 1.6% or so of the library.
V-ATPase pH: regulators of yeast V-ATPase proton transport; S. cerevisiae, pHLuorin cytosolic pH fluorescence; response, % at 10 µM; hit rate 0.37% among 350,000; in the data active = response mostly above about 7.3%, no sharp cut-off; inactive = mostly below about 5.4%; note: actives read high
NPR2 activator: GC-B (human) receptor activation; P20594; HEK293-GC-B cells, CNP EC30, cGMP TR-FRET; 0% at EC30 CNP, 100% saturating CNP; activation, % at 10 µM; hit rate 0.11% among 370,000; AID 1920062;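 active = activation at 10 µM reaching about 35% in either raw or pattern-adjusted values, limit read from the data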
PG9 Ab binder: PG9 antibody binding by small molecule. TR-FRET gp120-PG9 antibody binding. inhibition, % at 6.7 µM. hit rate 0.43% among 360,000; in the data active = inhibition above about 8.5%
Rev-erbA mod: modulators of human Rev-erb alpha DNA binding | P20393 | Rev-erbα–FITC-DNA binding, fluorescence polarization, 90 min | activity, % at 10 µM | hit rate 0.79% among 370,000;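 active = activity above about 14%, limit read from the data; passing the limit was not always enough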;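 note: 0% = DMSO wells with 35 nM protein and 100% = DMSO wells with 750 nM protein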
NPR1 activator: GC-A (human) enzyme activation; HEK293 GC-A cells, cGMP TR-FRET, EC30 ANP; 0% at EC30 ANP, 100% saturating ANP; activation, % at 10 µM; hit rate 0.14% among 370,000; in the data active = activation above about 40%
Starred values were filed as active, the others as inactive; · = no result given.

SMILES | V-ATPase pH | NPR2 activator | PG9 Ab binder | Rev-erbA mod | NPR1 activator
N#Cc1c(N)nc(SCc2ccccn2)c(C#N)c1-c1cccs1 | -1 | 4 | -2 | -1 | 10
CCC(=O)Nc1nonc1-c1nc2ccccc2n1Cc1ccccc1 | 0 | 23 | 1 | 1 | 21
COc1ccc(S(=O)(=O)N2CCN(c3cnccn3)CC2)cc1OC | 16* | 6 | -1 | 6 | -5
CC(C)=C1C2CCC1C1C(=O)N(c3nccs3)C(=O)C21 (stereo unspecified) | 2 | 2 | -1 | -2 | -4
COCCn1c(=S)[nH]c2cc(C(=O)N3CCN(c4ccccc4OC)CC3)ccc2c1=O | 3 | -3 | 1 | -1 | -5
Cc1ccc(Cc2c(-c3ccc(Cl)cc3)nc3cc(C)ccn23)cc1 | 2 | 48* | 0 | -1 | 36
COc1ccc(C(=O)CN2C(=O)c3ccccc3C2=O)c(OC)c1C | 19* | 13 | · | -7 | 1
C=CCSc1nc(N)c(C(=O)Nc2ccccc2)cc1C#N | -1 | -2 | 4 | 10 | 8
O=C1NC(Cc2ccc(O)cc2)c2nc3ccc(Cl)cc3c(=O)n2-c2cc3ccccc3cc21 (stereo unspecified) | 2 | 57* | 0 | 2 | -1
O=C1C=CC(=O)N1c1cccc(-c2ccccc2)c1 | 32* | -6 | 2 | -3 | -14
CS(=O)(=O)N(CC(=O)Nc1ccccc1C(=O)N1CCOCC1)c1ccc(F)c(Cl)c1 | 16* | -1 | -1 | 1 | -3
Clc1ccsc1-c1ccnc(-n2cccc2)n1 | -2 | 1 | 2 | -4 | -5
CC(C)(C)c1ccc(S(=O)(=O)NCC(=O)Nc2ccc(-c3nc4ccccc4s3)cc2)cc1 | 3 | -5 | 8.9* | 12 | -6
O=C(c1ccc(COc2ccc(F)cc2)o1)n1cccn1 | 1 | -7 | 1 | -4 | 45*
Cc1ccc(C(=O)Nc2nnc(SCC(=O)N3CCCc4ccccc43)s2)cc1 | 9.0* | -2 | -2 | 4 | -1
O=C1[C@H]2C[C@@]3(n4ccc5ccccc54)c4ccccc4N(S(=O)(=O)c4ccccc4)[C@H]3N2C(=O)CN1Cc1ccccc1 | · | 7 | · | 6 | -2
NC(=O)CSc1ncnc2c1oc1ccccc12 | 3 | -7 | -14 | -3 | 1
CCOC(=O)Cc1cc(=O)n2[nH]c(C)c(-c3ccc(Cl)cc3)c2n1 | 0 | 45* | -1 | -3 | 44*
N#Cc1c(C#N)c(SSc2c(C#N)c(C#N)c(N)n2-c2ccccc2)n(-c2ccccc2)c1N | -5 | 55* | -2 | 5 | -8
c1ccc(-c2csc3ncnc(NCc4ccccn4)c23)cc1 | 22* | -4 | 1 | 6 | -4
Cc1ccc(NC(=S)N/N=C/c2ccc([N+](=O)[O-])s2)cc1 | 1 | -5 | -2 | 3 | 3
COc1ccc(-c2cc(C#N)nc(Cl)n2)cc1 | -2 | 20 | 0 | -3 | 78*
CC(=O)N1CCN(c2ccccc2NC(=O)c2cc(Br)ccc2Cl)CC1 | 18* | 4 | -1 | 0 | 1
CC1CCCN(C(C(=O)Nc2ccc3c(c2)OCO3)c2ccccc2)C1 (stereo unspecified) | 14* | -11 | -2 | 8 | -8
N#Cc1c(-c2ccccc2)nc(SCC(=O)NC2CCCCC2)[nH]c1=O | 7 | 4 | 8 | 0 | 6
SMILES | V-ATPase pH | NPR2 activator | PG9 Ab binder | Rev-erbA mod | NPR1 activator
Cc1ccc(CNc2nc(-c3cccnc3)nc3ccccc23)cc1 | -3 | 57* | -3 | 5 | 56*
O=C(Nc1nc2c(F)cc(F)cc2s1)C1CC1 | 3 | -2 | -3 | 1 | 67*
O=C(Nc1nc2c(Cl)c(Cl)ccc2s1)C1CC1 | 0 | -4 | 1 | -2 | 57*
N#C[C@@H]1N[C@H](CO)[C@@H]1c1ccccc1 | · | 7 | · | -3 | 0
O=C(C(=O)N1CCCCCC1)c1c[nH]c2ccccc12 | -1 | 11 | -2 | 4 | 3
CSc1nc(N)c2c(C)c(C)sc2n1 | -3 | -1 | 1 | -1 | -4
CCOC(=O)Cn1cc(CN2C(C(=O)OC)CN(Cc3ccc(Cl)cc3)CCS2(=O)=O)nn1 (stereo unspecified) | · | 1 | · | -1 | 1
CCC(CC)NC(=O)O[C@H]1CC[C@@]23CCCN2C(=O)CCC[C@H]3C1 | · | -2 | · | -2 | -4
COc1ccc(COc2cc(-c3cccc(OC)c3)nc3ccc(NC(C)=O)cc23)cc1 | 4 | 68* | 0 | -9 | 54*
COc1ccc(NC(=O)c2cc(-c3cc(F)ccc3OC(C)C)n[nH]2)c(OC)c1 | · | 3 | 1 | 2 | 7
COc1ccc(-c2csc3nc(-c4ccccc4OC)oc(=O)c23)cc1 | 0 | 6 | 0 | 3 | 42*
CCCN1CCS(=O)(=O)N(Cc2cn(Cc3ccc(OC)cc3)nn2)C(C(=O)OC)C1 (stereo unspecified) | · | -1 | · | 2 | 0
CCCCCCCCN1C(=O)N2Cc3cc(OC)ccc3C2CS1(=O)=O (stereo unspecified) | · | 7 | · | -10 | -1
C[C@H]1C2CC(OC(=O)NCCCc3ccccc3)C(C2)[C@H]2CCCCN21 (stereo partly specified) | · | 3 | · | 0 | -1
Cc1ccc(Nc2nc(N)c([N+](=O)[O-])c(NCc3ccco3)n2)cc1 | -3 | 18 | -3 | -2 | 41*
COc1ccccc1-c1cc(C(F)(F)F)nc(S(=O)(=O)CCCC(=O)O)n1 | -1 | 5 | 2 | -2 | 32
COc1ccc(NC(=O)c2cc(-c3cc(F)ccc3OCC3CCCO3)n[nH]2)c(C)c1 (stereo unspecified) | · | 79* | -3 | -7 | 60*
Cc1cc(C)nc(NC(=S)Nc2cccc(F)c2)c1 | 2 | -11 | -4 | 7 | 2
CCCCCCNC(=O)C1CSCCS(=O)(=O)N1Cc1ccc(F)cc1 (stereo unspecified) | · | 0 | · | 3 | 0
O=[N+]([O-])c1ccc(S(=O)Cc2ccccc2)c([N+](=O)[O-])c1 (stereo unspecified) | 22* | 19 | 2 | 6 | 21
CCOc1ccc(S(=O)(=O)N2CCC(C(N)=O)CC2)c2ccccc12 | 22* | 3 | 0 | 2 | 1
O=C(CSCC(=O)N1CCCCC1)Nc1nc(-c2ccc(Cl)s2)cs1 | -5 | -2 | -1 | -2 | 43*
O=C(Nc1nc2c(Cl)ccc(Cl)c2s1)C1CC1 | 3 | -6 | -1 | 2 | 61*
Cc1cc(Cl)cc2sc(NC(=O)C3CC3)nc12 | -1 | -8 | -3 | 4 | 40
C#CCN1CC(N(C)CCOC(=O)c2cccs2)CS1(=O)=O (stereo unspecified) | · | -1 | · | 3 | 4
CCCc1cc(=O)n2[nH]c(-c3ccco3)nc2n1 | 16* | 3 | 0 | 0 | 3

Compound activity (PubChem BioAssay)
